# Test results from PubChem BioAssay (NCATS).
# Unmarked numbers belong to inactive results. Results filed as inconclusive are left out. A call without a number means that no potency is given here. The source made the active and inactive calls. Calls follow the shape of the dose curve; as a rule, active = well fitted curve in the direction sought with a large enough effect; inconclusive = small, poorly fitted or top-dose-only effect, or another doubt; inactive = no such curve, though single readings can be large; an effect the other way counts as inactive or inconclusive. Where a SMILES comes first, the peptide text is derived from it. The star is where a group is joined. PhAc = O=C(Cc1ccccc1)*
# Key:
# [1] = biological target: Glutathione peroxidase 1 (Homo sapiens) (UniProt P07203); experiment: Primary qHTS Assay for Inhibitors of Recombinant Selenoprotein Glutathione Peroxidase 1 (GPX1) (AID 1845191); also: nearly all actives have a fitted effect of over 65% in size
# How it was run: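 NADPH consumption tracked by fluorescence at 340/450 nm between t=0 and t=15 min, room temperature. Final mix: 10 nM GPX1, 100 nM glutathione reductase, 1 mM GSH, 0.5 mM NADPH, 0.5 mM cumene hydroperoxide, 0.01% BSA; 30 min compound–enzyme preincubation.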
# [2] = biological target: Phospholipid hydroperoxide glutathione peroxidase GPX4 (Homo sapiens) (UniProt P36969); experiment: Primary qHTS Assay for Inhibitors of Recombinant Selenoprotein Glutathione Peroxidase 4 (GPX4) (AID 1845192); also: nearly all actives have a fitted effect of over 65% in size; as to activity change, negative = inhibition: series mostly up to about 50 µM
# How it was run: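 NADPH consumption followed by fluorescence at 340/450 nm, t=0 and after 15 min at room temperature. Reaction started with cumene hydroperoxide (0.5 mM final) after 30 min compound–GPX4 preincubation; final 200 nM GPX4, 100 nM GR, 1 mM GSH, 0.5 mM NADPH.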
# [3] = biological target: Luciferin 4-monooxygenase (Photinus pyralis) (UniProt P08659); experiment: Primary firefly luciferase (FLuc) qHTS assay for identification of artifact compounds. (AID 1845220); also: nearly all actives have a fitted effect of over 60% in size; as to activity change, negative = inhibition: series mostly up to about 54 µM
# How it was run: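 Cell-free, 1536-well qHTS. Buffer pH 7.6 with 0.01% Tween-20 and 0.05% BSA; 10 uM D-luciferin, 10 uM ATP; 10 nM P. pyralis luciferase; luminescence after 5 min.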
# [4] = Primary fluorescence-based thiol-reactive (MSTI) qHTS assay for identification of artifact compounds. (AID 1845221); also: nearly all actives have a fitted effect of over 65% in size; also: potency is read from the fitted curve at half-maximal effect;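 as to activity change, negative = thiol reactive: series mostly up to about 54 µM; thiol-reactive compounds lower the probe fluorescence signal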
# How it was run: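 Thiol-reactive compounds detected by quenching of 4 uM MSTI fluorescence (525/598 nm) after 1 h room-temperature dark incubation in PBS pH 7.4, 2% DMSO. qHTS titration; percent inhibition Hill-fitted against Acetyl-MSTI/MSTI controls.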
# Sequence of Glutathione peroxidase 1 (Homo sapiens) (P07203 whole entry, looked up): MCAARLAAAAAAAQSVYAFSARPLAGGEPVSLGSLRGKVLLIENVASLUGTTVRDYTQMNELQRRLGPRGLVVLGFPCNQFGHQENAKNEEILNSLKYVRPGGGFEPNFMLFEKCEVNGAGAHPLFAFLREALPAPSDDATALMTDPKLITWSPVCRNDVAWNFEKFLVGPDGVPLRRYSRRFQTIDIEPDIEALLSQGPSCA
# Sequence of Phospholipid hydroperoxide glutathione peroxidase GPX4 (Homo sapiens) (P36969 whole entry, looked up): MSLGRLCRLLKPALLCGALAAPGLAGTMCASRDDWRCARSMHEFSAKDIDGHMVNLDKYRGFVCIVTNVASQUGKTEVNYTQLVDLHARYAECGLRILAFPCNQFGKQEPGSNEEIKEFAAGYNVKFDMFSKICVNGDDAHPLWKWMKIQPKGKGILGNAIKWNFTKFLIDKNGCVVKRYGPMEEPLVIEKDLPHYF
Compound,Potency [1],Potency [2],"activity change, negative = inhibition [3]",Potency [4],Potency [3],outcome [3],"activity change, negative = thiol reactive [4]"
CC(/C=C/C=C(\C)C(=O)O[C@@H]1O[C@H](CO[C@@H]2O[C@H](CO)[C@@H](O)[C@H](O)[C@H]2O)[C@@H](O)[C@H](O)[C@H]1O)=C\C=C\C=C(C)\C=C\C=C(/C)C(=O)O[C@@H]1C[C@](O)(C(=O)O)C[C@@H](O)[C@H]1OC(=O)/C=C/c1ccc(O)c(O)c1,inactive,inactive,-0.112% [at 11.6 µM],0.45 µM (active),–,–,–
CC(C)Oc1ccc(-c2nc(-c3cccc4c3CCC4NCCC(=O)O)no2)cc1C#N (centres undefined),inactive,inactive,–,inactive,inactive,–,–
Cc1cc(C(=O)N2Cc3cnn(C)c3Nc3ccccc32)ccc1CNC(=O)N1CCN(Cc2cc(O)cc(O)c2)CC1,inactive,inactive,–,inactive,inactive,–,–
COC(=O)C(CC1(OC(=O)C(C)C)c2ccccc2N2C(=O)C(C)(C)N(O)C21)n1cnc2ccccc2c1=O (centres undefined),inactive,inactive,–,inactive,inactive,–,–
CC(CC(C)O[C@@H]1O[C@H](CO)[C@@H](O)[C@H](O)[C@H]1O)OC(=O)/C=C/c1ccc(O)cc1 (some centres undefined),inactive,inactive,–,4.62 µM (active),inactive,–,–
COc1c(C)c(OCC=C(C)C)cc2c1COC2=O,inactive,inactive,–,inactive,inactive,–,–
C[C@@H]1O[C@@H](O[C@H]2[C@H](OC(=O)[C@]34CCC(C)(C)C[C@H]3C3=CCC5[C@@]6(C)C[C@@H](O)[C@@H](O)[C@@](C)(CO)C6[C@H](O)C[C@@]5(C)[C@]3(C)CC4)OC[C@H](O)[C@@H]2O)[C@H](O)[C@H](O)[C@H]1O[C@@H]1OC[C@@H](O)[C@H](O[C@H]2O[C@H](C)[C@@H](O)[C@H](O)[C@@H]2O)[C@H]1O (some centres undefined),inactive,inactive,–,–,–,inactive [at 11.6 µM],381% [at 11.5 µM]
CCOc1nc2c(N)ncnc2n1CC,inactive,inactive,–,inactive,inactive,–,–
C[C@@H]1O[C@@H](O[C@H]2[C@@H]3C=CO[C@@H](O[C@@H]4O[C@H](CO)[C@@H](O)[C@H](O)[C@H]4O)[C@@H]3[C@@]3(CO)O[C@@H]23)[C@H](OC(=O)/C=C/c2ccc(O)cc2)[C@H](O)[C@H]1O,inactive,inactive,–,3.54 µM (active),inactive,–,–
CC(=O)O[C@@H]1C(O)C[C@@]2(C)C(CC[C@@H](C)C23Cc2c(O)cc4c(c2O3)CNC4=O)C1(C)C (some centres undefined),inactive,inactive,–,inactive,inactive,–,–
C/C=C(/C)C(=O)OC1C(OC(C)=O)C23C(O)OC4(CCC5C6(C)CCC(OC7OC(C(=O)O)C(O)C(OC8OC(CO)C(O)C(O)C8OC8OC(C)C(O)C(O)C8OC8OCC(O)C(O)C8O)C7OC7OC(CO)C(O)C(O)C7O)C(C)(C)C6CCC5(C)C4(C)CC2OC(C)=O)C3CC1(C)C (centres undefined),inactive,inactive,–,–,–,inactive [at 11.6 µM],196% [at 11.5 µM]
C/C=C1/CC2C(=O)Nc3cc(O)c(OC)cc3C(=O)N2C1 (centres undefined),inactive,inactive,–,13.1 µM (active),inactive,–,–
COc1cc(C(C)=O)ccc1O[C@@H]1O[C@H](CO)[C@@H](O)[C@H](O)[C@H]1O,inactive,inactive,–,inactive,inactive,–,–
C[C@]1(O)CC[C@@H]2C(C(=O)O)=CO[C@@H](O[C@@H]3O[C@H](COC(=O)/C=C/c4ccc(O)c(O)c4)[C@@H](O)[C@H](O)[C@H]3O)[C@@H]21,inactive,inactive,–,3.27 µM (active),inactive,–,–
CC1=C(CC/C(C)=C/C(=O)O)[C@@]2(C)CCCC(C)(C)C2CC1=O (some centres undefined),inactive,inactive,–,inactive,inactive,–,–
CC1(C)OC(=O)C=C[C@@]2(C)C1CC(=O)[C@]1(C)C2CC[C@@]2(C)[C@H](c3ccoc3)OC(=O)[C@H]3O[C@]321 (some centres undefined),inactive,inactive,–,inactive,inactive,–,–
C=C(CCO)C(=O)OCC1OCC(OC(=O)C(=C)CCO[C@@H]2O[C@H](CO)[C@@H](O)[C@H](O)[C@H]2O)C(O)C1O (some centres undefined),inactive,inactive,–,inactive,inactive,–,–
CC1(C)CC[C@]2(C(=O)O)CC[C@]3(C)C(=CCC4[C@@]5(C)CC[C@H](O[C@@H]6O[C@H](C(=O)O)[C@@H](O)[C@H](O)[C@H]6O)C(C)(C)C5CC[C@]43C)C2C1 (some centres undefined),inactive,inactive,–,inactive,inactive,–,–
CCCCC(=O)N1c2ccccc2NC2=C(C(=O)CCC2)C1c1ccccc1Cl (centres undefined),inactive,inactive,–,inactive,inactive,–,–
O=C(O)C(Cc1ccccc1)NC(=O)C1CCCN1 (stereo not drawn) (H-Pro-Phe-OH; configuration not given here),inactive,inactive,–,inactive,inactive,–,–
C[C@@H]1O[C@@H](O[C@H]2[C@@H]3C=CO[C@@H](O[C@@H]4O[C@H](CO)[C@@H](O)[C@H](O)[C@H]4O)[C@@H]3[C@@]3(CO)O[C@@H]23)[C@H](O)[C@H](OC(=O)/C=C/c2ccc(O)cc2)[C@H]1OC(=O)/C=C/c1ccc(O)cc1,inactive,inactive,–,inactive,inactive,–,–
Cc1oc(S(=O)(=O)N2CCCCC2)cc1NC(=O)Nc1ccccc1,inactive,inactive,–,inactive,inactive,–,–
CC[C@H](NC(=O)c1c(O)c(-c2ccccc2)nc2ccccc12)c1ccccc1,inactive,inactive,–,2.67 µM (active),inactive,–,–

Compound,Potency [1],Potency [2],"activity change, negative = inhibition [3]",Potency [4],Potency [3],outcome [3],"activity change, negative = thiol reactive [4]"
COc1ccc(NC(=O)c2ccc(-c3ccc(C(N)=O)cc3C)cc2)cc1N1CCN(C)CC1,inactive,inactive,–,inactive,inactive,–,–
CCC1OC(=O)C(C)CC(C)C(=O)/C(C)=C/C(C)C(=O)/C=C/C1(C)O (centres undefined),inactive,inactive,–,inactive,inactive,–,–
CCOC(=O)CNC(=O)[C@@H]1CCCN1C(=O)Cc1ccccc1 (PhAc-Pro-Gly-OEt),inactive,inactive,–,inactive,inactive,–,–
C[C@@H]1O[C@@H](O[C@H]2[C@H](O)[C@@H](O)[C@H](OC[C@H]3O[C@@H](OC(=O)[C@]45CCC(C)(C)C[C@H]4C4=CCC6[C@@]7(C)C[C@@H](O)[C@H](O)[C@@](C)(CO)C7[C@H](O)C[C@@]6(C)[C@]4(C)CC5)[C@H](O)[C@@H](O)[C@@H]3O)O[C@@H]2CO)[C@H](O)[C@H](O)[C@H]1O (some centres undefined),inactive,inactive,0.345% [at 11.6 µM],–,–,–,224% [at 11.5 µM]
Cn1cc(-c2c[nH]c3ncnc(N4CCOCC4)c23)cn1,inactive,inactive,–,inactive,inactive,–,–
c1cc(-c2cc(C3CCNCC3)[nH]n2)ccn1,inactive,inactive,–,inactive,inactive,–,–
O=C(NC1CCN(CC(F)(F)F)CC1)c1ccc(-c2cccc(F)c2)nc1,inactive,inactive,–,inactive,inactive,–,–
FC(F)(F)Oc1ccc(-c2ccc3nnc(C(F)(F)F)n3c2)cc1,inactive,inactive,–,inactive,inactive,–,–
COc1cccc(CNc2ccc(S(=O)(=O)Nc3nc4ccccc4s3)cc2)c1O,inactive,inactive,–,inactive,inactive,–,–
CCC(CC)CC1(C(=O)Nc2ccccc2SC(=O)C(C)C)CCCCC1,inactive,inactive,–,inactive,inactive,–,–
CN(C)CC(c1ccc(O)cc1)C1(O)CCCCC1 (centres undefined),inactive,inactive,–,inactive,inactive,–,–
CC(=O)OC(C)C(C)(O)C(=O)O[C@@H]1CC[C@]2(C)CC(=O)C(=C(C)C)C[C@H]2[C@]1(C)OC(C)=O (some centres undefined),inactive,inactive,–,inactive,inactive,–,–
OC[C@@]1(O)CO[C@@H](OC[C@H]2O[C@@H](OCc3ccccc3)[C@H](O)[C@@H](O)[C@@H]2O)[C@@H]1O,inactive,inactive,–,inactive,inactive,–,–
CC(=O)NC1C(OC2CCC3(C)C(CCC4(C)C3CC=C3C5CC(C)(C)CCC5(C(=O)O)C(O)CC34C)C2(C)C)OC(CO)C(O)C1O (centres undefined),inactive,inactive,–,inactive,inactive,–,–
CC(C)=CCC[C@](C)(O[C@@H]1O[C@H](CO[C@@H]2O[C@@H](CO)[C@H](O)[C@H]2O[C@@H]2OC[C@@H](O)[C@H](O)[C@H]2O)[C@@H](O)[C@H](O)[C@H]1O)[C@H]1CC[C@]2(C)[C@@H]1[C@H](O)CC1[C@@]3(C)CC[C@H](O[C@@H]4O[C@H](CO)[C@@H](O)[C@H](O)[C@H]4O[C@@H]4O[C@H](CO)[C@@H](O)[C@H](O)[C@H]4O)C(C)(C)C3CC[C@]12C (some centres undefined),inactive,inactive,0.984% [at 11.6 µM],–,–,–,132% [at 11.5 µM]
CCCc1[nH]nc2c1C(c1cc(Cl)cc(Cl)c1O)C(C#N)=C(N)O2 (centres undefined),inactive,inactive,–,inactive,inactive,–,–
COC(=O)c1c(CC=C(C)C)c(OC2OC(CO)C(O)C(O)C2O)c2ccccc2c1OC1OC(CO)C(O)C(O)C1O (centres undefined),inactive,inactive,–,inactive,inactive,–,–
C/C=C1/[C@H](O[C@@H]2O[C@H](CO)[C@@H](O)[C@H](O)[C@H]2O)OC=C(C(=O)OC)[C@H]1CC(=O)OCCc1ccc(O)c(O)c1,inactive,inactive,–,2.07 µM (active),inactive,–,–
O=C(OC[C@H]1O[C@@H](Oc2ccccc2COC(=O)C2(O)C=CCCC2O)[C@H](O)[C@@H](O)[C@@H]1O)c1ccccc1 (some centres undefined),inactive,inactive,–,5.19 µM (active),inactive,–,–
C[C@]12CCC[C@](C)(C(=O)O)C1CCC13CC(CO)C(CCC12)C3 (some centres undefined),inactive,inactive,–,inactive,inactive,–,–
CCOc1ccc(-c2nn3ncccc3c2-c2ccc(S(C)(=O)=O)cc2)cc1,inactive,inactive,–,inactive,inactive,–,–
CCC/C=C1\OC(=O)C2=C1CCC(O)C2O (centres undefined),inactive,inactive,–,inactive,inactive,–,–
COC(=O)C1=COC(OC2OC(CO)C(O)C(O)C2O)C2C(COC(=O)/C=C/c3ccc(O)cc3)C(O)C(O)C12 (centres undefined),inactive,inactive,–,5.82 µM (active),inactive,–,–
